From PubChem BioAssay (EPA / NIEHS)
Active and inactive are the calls of the source. Rule for the calls: active = hit-call score of the fitted dose curve at least 0.9, where 1 is the maximum; inactive = score below 0.9.

Assays:
[1] = APR_HepG2_CellLoss_72hr: Apredica 72-hour HepG2 Assay for Cell Loss (AID 2282915); settings: high-content imaging
In short: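 HepG2 cells were exposed for 72 hr to compounds at 0.39–200 uM (ten concentrations, duplicate) in 0.5% v/v final DMSO. Nuclei were stained with Hoechst 33342 after 3.7% formaldehyde fixation, imaged at 20x, and counted; fits bidirectional versus DMSO.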

[2] = APR_HepG2_P-H2AX_72hr: Apredica 72-hour HepG2 Assay for H2AX Phosphorylation (AID 2282916); settings: imaging, actives raise or lower the signal;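 note: phospho-histone H2A.x immunostain intensity per cell marking DNA damage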
In short: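 HepG2 cells treated 72 h at 0.39–200 uM, 0.5% DMSO final, duplicates. Formaldehyde-fixed, Triton-permeabilised, immunostained for phospho-H2A.x with Hoechst; fluorescence imaged at 20x, bidirectional fit versus DMSO.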

[3] = APR_HepG2_MitoMembPot_72hr: Apredica 72-hour HepG2 Assay for Mitochondrial Membrane Potential (AID 2282917); settings: imaging, actives raise or lower the signal
In short: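 HepG2 cells exposed 72 h to compounds at 0.39–200 uM (0.5% v/v DMSO, duplicates); MitoTracker Red CMXRos 250 nM loaded 30 min before 3.7% formaldehyde fixation, imaged by HCS fluorescence. Bidirectional fit versus DMSO.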

[4] = APR_HepG2_MitoticArrest_72hr: Apredica 72-hour HepG2 Assay for Mitotic Arrest (AID 2282918); settings: high-content imaging, actives raise or lower the signal
In short: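 Mitotic arrest in HepG2 is scored from phospho-histone H3 staining after 72 hr dosing across 0.39–200 uM, with DMSO at 0.5% v/v. Nuclei are identified by Hoechst 33342 and fluorescence intensity is quantified per cell.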

[5] = APR_HepG2_MicrotubuleCSK_72hr: Apredica 72-hour HepG2 Assay for Microtubule CSK Stabilty (AID 2282919); settings: HepG2 microtubule cytoskeleton, high-content imaging, actives raise or lower the signal
In short: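 HepG2 human liver cells were dosed for 72 h at ten concentrations from 0.39 to 200 uM in duplicate (0.5% v/v DMSO final). Fixed, permeabilized cells were immunostained for alpha-tubulin (Cy5) with a Hoechst counterstain and imaged at 20x.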

[6] = APR_HepG2_P-H2AX_24hr: Apredica 24-hour HepG2 Assay for H2AX Phosphorylation (AID 2282920); settings: high-content imaging, actives raise or lower the signal
In short: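 Signal comes from a FITC-labeled secondary detecting phospho-histone H2A.x in fixed HepG2 cells, quantified by automated imaging at 20x. Dosing ran 24 hr across 0.39–200 uM with 0.5% v/v DMSO.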

[7] = APR_HepG2_StressKinase_72hr: Apredica 72-hour HepG2 Assay for Stress Kinase (AID 2282921); settings: HepG2 stress kinase (phospho-c-Jun) imaging, actives raise or lower the signal
In short: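 HepG2 cells treated 72 hr with 0.39–200 uM compound, 0.5% v/v DMSO, duplicate wells. After formaldehyde fixation and Triton permeabilization, stained with anti-phospho-c-Jun (1:500) and Cy3 secondary, imaged at 20x. Fitted in both directions against DMSO.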

[8] = APR_HepG2_StressKinase_24hr: Apredica 24-hour HepG2 Assay for Stress Kinase (AID 2282922); settings: HepG2 stress kinase (phospho-c-Jun) imaging, actives raise or lower the signal
In short: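 HepG2 cells exposed 24 hr to compound at 0.39–200 uM (10 concentrations, duplicate), 0.5% v/v DMSO final. Fixed in 3.7% formaldehyde, permeabilized with Triton X-100, immunolabeled for phospho-c-Jun with Hoechst 33342; HCS fluorescence imaging, bidirectional fit versus DMSO.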

[9] = APR_HepG2_p53Act_72hr: Apredica 72-hour HepG2 Assay for p53 Activation (AID 2282923); settings: high-content imaging, actives raise or lower the signal;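 note: average cellular p53 protein immunofluorescence intensity in HepG2 cells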
In short: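 HepG2 cells exposed 72 h to 0.39–200 uM in 0.5% DMSO, duplicates. Fixed, permeabilized cells immunostained for p53 (Cy5) with Hoechst; imaged at 20x, fluorescence analyzed bidirectionally against DMSO.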

[10] = APR_HepG2_MitoMass_72hr: Apredica 72-hour HepG2 Assay for Mitochondrial Mass (AID 2282924); settings: high-content imaging, actives raise or lower the signal;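 note: MitoTracker Red CMXRos stain intensity per cell imaged as mitochondrial mass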
In short: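 HepG2 cells were exposed for 72 hr to compounds at 0.39–200 uM (ten concentrations, duplicate, 0.5% v/v DMSO final). Live cells were stained with 250 nM MitoTracker Red CMXRos for 30 min, then fixed in 3.7% formaldehyde and imaged by HCS fluorescence.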

Measured: AC50

CC(CO)OC(C)CO (stereo not drawn) (tested in a mixture with another compound)
inactive: [1] | [2] | [3] | [4] | [5] | [6] | [7] | [8] | [9] | [10]

CN[C@H]1CC[C@@H](c2ccc(Cl)c(Cl)c2)c2ccc(S(N)(=O)=O)cc21
inactive: [3] | [8] | [9] | [10]
active: [1] 6.85 µM | [2] 100 µM | [4] 3.89 µM | [5] 12.1 µM | [6] 100 µM | [7] 123 µM

O=C(OCCCCCOC(=O)c1ccccc1)c1ccccc1
active: [1] 100 µM
inactive: [2] | [3] | [4] | [5] | [6] | [7] | [8] | [9] | [10]

CCCCCC(=O)O
inactive: [1] | [2] | [3] | [4] | [5] | [6] | [8] | [9] | [10]

NCCO
inactive: [1] | [2] | [3] | [4] | [5] | [6] | [7] | [8] | [9] | [10]

CC(=O)C(C)=CC1C(C)=CCCC1(C)C (stereo not drawn)
inactive: [1] | [2] | [3] | [4] | [5] | [6] | [8] | [9] | [10]

NC(=O)Cn1c(=O)cc(CCN2CCN(c3nccc4sccc34)CC2)c2ccc(F)cc21
inactive: [3] | [5] | [6] | [8] | [10]
active: [1] 82 µM | [2] 101 µM | [4] 98.9 µM | [9] 101 µM

COc1cc(-c2nc(NC(=O)c3cc4cc(C)cc(C)c4n3CC(=O)O)sc2CCC2CCCCC2)c(OC)cc1Cl
inactive: [2] | [3] | [7] | [9]
active: [1] 26.4 µM | [4] 41.1 µM | [5] 25.2 µM | [6] 38.9 µM | [8] 48.8 µM | [10] 78.6 µM

CCOC(=O)CCC(=O)OCC
inactive: [1] | [2] | [3] | [4] | [5] | [6] | [7] | [8] | [9] | [10]

Cc1oc(-c2ccccc2)nc1CCOc1cccc2c1ccn2CCC(=O)O
inactive: [1] | [2] | [3] | [4] | [5] | [6] | [7] | [8] | [9] | [10]

Cc1ccc(C(C)C)c(O)c1
inactive: [1] | [2] | [3] | [4] | [5] | [6] | [7] | [8] | [9] | [10]

CCCCCCCCCCCCCCCC
inactive: [1] | [2] | [3] | [4] | [5] | [6] | [8] | [9] | [10]

CC1(C)CC(N=C=O)CC(C)(CN=C=O)C1 (stereo not drawn)
active: [2] 101 µM | [4] 93.1 µM | [6] 101 µM
inactive: [1] | [3] | [5] | [7] | [8] | [9] | [10]

COC(=O)c1ccc(O)cc1
inactive: [1] | [2] | [3] | [4] | [5] | [6] | [7] | [8] | [9] | [10]

COc1cccc2c1C(=O)c1c(O)c3c(c(O)c1C2=O)C[C@@](O)(C(=O)CO)C[C@@H]3O[C@H]1C[C@H](N)[C@H](O)[C@H](C)O1
inactive: [3]
active: [1] 0.0653 µM | [2] 1.48 µM | [4] 1.37 µM | [5] 0.7 µM | [6] 3.17 µM | [7] 17.6 µM | [8] 8.8 µM | [9] 0.177 µM | [10] 36.6 µM

COc1ccc2c(c1)c(CC(=O)O)c(C)n2C(=O)c1ccc(Cl)cc1
inactive: [1] | [2] | [3] | [4] | [5] | [6] | [7] | [8] | [9] | [10]

Cc1cccc(Nc2cc(Cl)nc(SCC(=O)O)n2)c1C
inactive: [1] | [2] | [3] | [4] | [5] | [6] | [7] | [8] | [9] | [10]

CC(=O)Oc1ccccc1C(=O)O
inactive: [1] | [2] | [3] | [4] | [5] | [6] | [7] | [8] | [9] | [10]

COc1cc(C=O)ccc1O
inactive: [1] | [2] | [3] | [4] | [5] | [6] | [7] | [8] | [9] | [10]

CC(=O)OC/C=C(\C)CCC=C(C)C
inactive: [1] | [2] | [3] | [4] | [5] | [6] | [7] | [8] | [9] | [10]

Cc1cc(NC(=O)C(=O)O)cc(C)c1Oc1ccc(O)c2c1CCC2
inactive: [1] | [2] | [3] | [4] | [5] | [6] | [7] | [8] | [9] | [10]

O=[N+]([O-])C(CO)(CO)CO
active: [1] 107 µM | [2] 118 µM | [4] 105 µM | [7] 112 µM | [9] 119 µM
inactive: [3] | [5] | [6] | [8] | [10]

Cc1nc(-c2ccc3c(c2)CCN(CCC2CCC(NC(=O)/C=C/c4ccc(F)cc4)CC2)CC3)no1 (stereo not drawn)
inactive: [1] | [3] | [5] | [6] | [8] | [10]
active: [2] 25.2 µM | [4] 24.2 µM | [7] 16.2 µM | [9] 23.8 µM

CCCCC(CC)COC(=O)CC(C(=O)OCC(CC)CCCC)S(=O)(=O)O (stereo not drawn)
inactive: [5] | [7] | [8] | [10]
active: [1] 141 µM | [2] 108 µM | [3] 112 µM | [4] 80.8 µM | [6] 102 µM | [9] 103 µM

Nc1nc(N)c2nc(CNc3ccc(C(=O)N[C@@H](CCC(=O)O)C(=O)O)cc3)cnc2n1
inactive: [1] | [2] | [3] | [4] | [5] | [6] | [7] | [8] | [9] | [10]

CCc1c(C(=O)NN2CCCCC2)nn(-c2ccc(Cl)cc2Cl)c1-c1ccc(Br)cc1
active: [1] 27.2 µM | [3] 113 µM | [4] 27.7 µM | [5] 30 µM | [6] 70.4 µM | [7] 32.8 µM | [10] 162 µM
inactive: [2] | [8] | [9]

CCCCCCCCCCCC(=O)OC
inactive: [1] | [2] | [3] | [4] | [5] | [6] | [7] | [8] | [9] | [10]

Cc1ccccc1Cl
inactive: [1] | [2] | [3] | [4] | [5] | [6] | [8] | [9] | [10]

NCC1(Cc2noc(=O)[nH]2)CCCCC1
inactive: [1] | [2] | [3] | [4] | [5] | [6] | [7] | [8] | [9] | [10]

CC1=C(/C=C/C(C)=C/C=C/C(C)=C/CO)C(C)(C)CCC1
active: [1] 96.6 µM | [2] 19.4 µM | [4] 92.8 µM | [6] 76.5 µM | [8] 72.1 µM | [10] 112 µM
inactive: [3] | [5] | [9]

CCCCOC(=O)CCCCCCCCC(=O)OCCCC
inactive: [1] | [2] | [3] | [4] | [5] | [6] | [8] | [9] | [10]

O=C(O)Cc1ccccc1Nc1c(Cl)cccc1Cl
active: [1] 107 µM
inactive: [2] | [3] | [4] | [5] | [6] | [8] | [9] | [10]

CN1CCCC1=O
inactive: [1] | [2] | [3] | [4] | [5] | [6] | [8] | [9] | [10]

CCCCCCCC=O
inactive: [1] | [2] | [3] | [4] | [5] | [6] | [8] | [9] | [10]

CC=Cc1ccc(O)c(OC)c1
inactive: [1] | [2] | [3] | [4] | [5] | [6] | [8] | [9] | [10]

C1CCC(SSC2CCCCC2)CC1
inactive: [2] | [3] | [5] | [8] | [10]
active: [1] 97.4 µM | [6] 113 µM | [7] 108 µM | [9] 148 µM

CCCCCCCCCCCCCO
inactive: [5] | [6] | [8] | [9] | [10]
active: [1] 113 µM | [2] 108 µM | [3] 120 µM | [4] 104 µM

C[C@]12C=CC(=O)C=C1CC[C@@H]1[C@@H]2C(=O)C[C@@]2(C)[C@H]1CC[C@]2(O)C(=O)CO
inactive: [1] | [2] | [3] | [5] | [6] | [7] | [8] | [9] | [10]

CCCCCCOCCO
inactive: [1] | [2] | [3] | [4] | [5] | [6] | [8] | [9] | [10]

COc1cc(/C=C/C(=O)CC(=O)/C=C/c2ccc(O)c(OC)c2)ccc1O
active: [1] 9.56 µM | [2] 15.1 µM | [4] 22 µM | [5] 15.9 µM | [6] 76.1 µM | [8] 47.9 µM | [9] 19.1 µM | [10] 22.2 µM
inactive: [3]

CCCCCCCCCCC
inactive: [1] | [2] | [3] | [4] | [5] | [6] | [8] | [9] | [10]
